The values that follow come from PubChem BioAssay (NCATS).

Records with an inconclusive call do not appear. The source made the active and inactive calls. The call rests on the fitted dose curve; in most records, active means well fitted inhibition curve with a large enough effect; inconclusive means small, poorly fitted or top-dose-only effect; inactive means flat fitted curve, though single readings scatter.
Potency means the concentration at half of the fitted maximal effect.

The nature of this experiment: P-glycoprotein substrates identified in KB-8-5-11 adenocarcinoma cell line, qHTS therapeutic library screen (AID 1346987). Further: nearly all actives have a fitted effect of over 65% in size. Particulars: KB-8-5-11 (P-gp overexpressing) viability, CellTiter-Glo, 72 h; series mostly up to 44.5 µM. In outline:
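KB-8-5-11, a colchicine-selected P-gp-overexpressing KB-3-1 subline, was grown without colchicine for the assay. Cells were seeded at 500 cells/well, dosed in concentration-response and incubated 72 h at 37 degree C, 5% CO2. Viability was read by CellTiter-Glo luminescence.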
For orientation: Quantitative high-throughput screening tests each substance at several concentrations.
In the case of `CC(C)n1cnc2c(Nc3cccc(Cl)c3)nc(NCCO)nc21`, the Potency is 14.6 µM (active). In the case of `CCC(=O)Nc1cccc(Oc2nc(Nc3ccc(N4CCN(C)CC4)cc3OC)ncc2Cl)c1` it was 16.4 µM (active); in that of `Cc1cc(CN)cc(C)c1NC(=O)c1ccc(-c2cc(Cl)ccc2Cl)o1`, 20.6 µM (active); in that of `c1ccc(-c2cnc(Nc3ccc(OCCN4CCCC4)cc3)s2)cc1`, 16.4 µM (active). For `Fc1ccccc1CNCc1ccc(-c2ccnc3[nH]ccc23)cc1` the value was 11.6 µM (active); for `C=C1C(=O)O[C@@H]2C[C@@H](C)[C@]34C[C@]5(C(=O)O[C@H]6CC(C)=C([C@H](C)CCCO)[C@H](OC(=O)C(C)CC)[C@H]65)[C@@H](C(C)=C3C[C@@H]12)[C@H]4OC(C)=O` (some centres undefined), 5.44 µM (active); for `C[C@H](NC(=O)C(C)(C)Oc1ccc(C(F)(F)F)cn1)[C@@H](Cc1ccc(Cl)cc1)c1cccc(C#N)c1`, 14.6 µM (active). For `C[C@@H](CN1CCC(n2c(=O)[nH]c3cc(Cl)ccc32)CC1)NC(=O)c1ccc2ccccc2c1` the value was 18.4 µM (active). In the case of `COc1ccc2c(c1)CN(C(=O)CCN1CCC(Cc3ccccc3)CC1)CCS2`, the Potency was 6.32 µM (active).
